This is part of a sample that, as a whole, favours compounds with a hit. Of some 83,000 tested, about 20% had one in any assay.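 48-hour exposure, single concentration, 96-well plates; percent growth endpoint where 0 means no net growth. Active: below 10.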 Unmarked numbers belong to inactive results. Active and inactive are the calls of the source.
How the values were obtained:
Assay in all cases: NCI-60 one-dose screen, 48 h (100 = growth as untreated, 0 = no growth, -100 = all killed)
Details in all cases: 10 µM unless noted
SK-MEL-2 melanoma = system: SK-MEL-2 melanoma
EKVX NSCLC = system: EKVX NSCLC
UO-31 renal = system: UO-31 renal
TK-10 renal = system: TK-10 renal
ACHN renal = system: ACHN renal
CAKI-1 renal = system: CAKI-1 renal
A498 renal = system: A498 renal
MOLT-4 leukemia = system: MOLT-4 leukemia
CCRF-CEM leukemia = system: CCRF-CEM leukemia

SMILES | growth (SK-MEL-2 melanoma) | growth (EKVX NSCLC) | growth (UO-31 renal) | growth (TK-10 renal) | growth (ACHN renal) | growth (CAKI-1 renal) | growth (A498 renal) | growth (MOLT-4 leukemia) | growth (CCRF-CEM leukemia)
c1ccc(-c2nc3ccccc3[nH]2)c(OCCCCCOc2ccccc2-c2nc3ccccc3[nH]2)c1 | 85.4% | 68.2% | 58.6% | 100% | 89.4% | 104% | 71.5% | 56.3% | –
COC(=O)c1c2c(c(C)[n+]([O-])c1C)C(=O)C(NCc1ccccc1)=CC2=O | 23.6% | 34% | 42.1% | 113% | 35.4% | 22.3% | 98.6% | 16.4% | –
O=C(O)c1cn(C2CC2)c2cc(N3CCN(C(=O)N4CCOCC4)CC3)c(F)cc2c1=O | 103% | 101% | 79.6% | 93.2% | 100% | 96.5% | 117% | 117% | 108%
O=C(NCc1ccc(Cn2c(=O)sn(-c3ccccc3)c2=O)cc1)OCc1ccc2cccc(O)c2n1 | -5.7% (active) | -35.9% (active) | -99.6% (active) | -81.2% (active) | – | -85.9% (active) | 39.3% | -24.8% (active) | –
COC(=O)c1c2c(c[n+]([O-])c1C)C(=O)C=C(NCc1ccccc1)C2=O | -70.8% (active) | -98.8% (active) | -100% (active) | -82.4% (active) | -89.7% (active) | -98.2% (active) | -99.3% (active) | -44.3% (active) | 0.673% (active)
CC1=C2[C@@H](CC1)[C@]1(C)O[C@@](C3CCNCC3)(C[C@H]1OC(=O)CO)[C@H]2OC(=O)/C=C/c1ccccc1 | 106% | 91.8% | 60.1% | 97.3% | 47% | 49.1% | 9.48% (active) | 78.1% | 78.9%
COc1ccc2c(c1)c(-c1nc(-c3ccc4ccccc4c3)cs1)cn2C | 108% | 85.8% | 70.6% | 102% | 87.4% | 83.6% | 86.8% | 84% | 88.7%
COc1ccc(-c2nc(SCC(=O)Nc3nc4ccc(C)cc4s3)[nH]c(=O)c2C#N)cc1OC | 115% | 97% | 61% | 164% | 96.3% | 74.7% | 102% | 99.4% | 110%
COc1ccc(/C=C/C(c2cc(OC)c(OC)c(OC)c2)n2cncn2)cc1O (stereo not drawn) | 18.2% | 59.4% | 54.2% | 41.2% | 63.1% | 34.5% | 19.8% | 21.8% | 6.31% (active)
Fc1ccc(/C=C/[C@@H]2C[C@@H](F)CCO2)cc1 | 110% | 97.3% | 87% | 94.2% | 101% | 86.8% | – | 70.1% | 86.8%
Nc1cc(-c2ccc(Cl)cc2)nn1-c1nnc(/C=C/c2ccco2)c(=O)[nH]1 | 87.9% | 41.7% | 3.92% (active) | 51.2% | – | 1.03% (active) | 33.8% | 44.4% | 33.9%
CCN(CC)CCOc1ccc2ccc(=O)oc2c1 | 103% | 105% | – | 97.7% | 97% | 90.9% | 98.5% | 4.48% (active) | 3.66% (active)
CS(=O)(=O)Nc1cc(-c2ccc3ncnc(Nc4ccc(F)c(Cl)c4)c3c2)ccc1Cl | 62.5% | 20.9% | 36.5% | 17.3% | 27.2% | 18.1% | 6.7% (active) | 40.2% | 30.2%
CNCCCNc1nc2ccccc2c2c(=O)c3cc(Cl)ccc3sc12 | 95.3% | 76.7% | 7.83% (active) | 68.9% | 13.3% | 43.8% | 76.2% | -42% (active) | 12.3%
Cc1ccc2nc(-c3ccc(C(=O)N/N=C/c4ccc([N+](=O)[O-])cc4)cc3)[nH]c2c1 | 116% | 108% | 86.4% | 127% | 104% | 97.4% | 82.8% | 93.4% | 95.3%
Oc1ccc(-c2nc3ccc4[nH]ncc4c3c3c2CCCC3)c(F)c1 | -13.3% (active) | 38.3% | 17.5% | 29.2% | 11.9% | 13% | 30.1% | 2.01% (active) | 12%
c1ccc(-c2c(-c3ccccc3)[n+](Cc3ccc4ccccc4c3)cn2Cc2ccc3ccccc3c2)cc1 | -79.4% (active) | -46.7% (active) | -22.4% (active) | -81.2% (active) | -100% (active) | -9.42% (active) | -95.4% (active) | -67.7% (active) | -66% (active)
CCOc1ccc(/C=C/C(=O)c2cccc(OCCCOc3cccc(C(=O)/C=C/c4ccc(OCC)cc4)c3)c2)cc1 | 106% | 76.9% | 73.4% | 120% | 79.4% | 78% | 73.4% | 73.5% | 67.9%
Cc1cccc(-c2nc(C(C)C)sc2-c2ccnc(NCCCNS(=O)(=O)c3ccc(Cl)cc3)c2)c1 | 79% | 78.4% | 75.3% | 80.1% | 75.6% | 85% | – | 52.3% | 68.4%

Source: PubChem BioAssay (NCI)
